In PubChem BioAssay AID1159580 (chemical genetic matrix, 2015):
Among all 5,500 compounds or so, about 2,000 (36%) were called active. Inconclusive results (about 18%) are left out. No stated cut-off is given here; in the data, active means normalized growth mostly below about 0.91 (no sharp cut-off); inconclusive means no clear call, values can overlap the other calls; inactive means mostly above about 0.92. The list shows a part of the results.

Assay: chemical genetic growth profiling, strain panel (AID 1159580);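 further: tested at 20 µM; growth read once vehicle control cultures reached saturation at 30 °C; 1 = growth at the plate median or of vehicle wells; lower values mean less growth of the strain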
Conditions: growth OD
[1] = S. cerevisiae deletion strains, locus YAL013W, strain DEP1, hits give low values
[2] = S. cerevisiae deletion strains, locus YBR229C, strain ROT2, hits give low values
[3] = S. cerevisiae deletion strains, locus YDL101C, strain DUN1, hits give low values
[4] = S. cerevisiae deletion strains, locus YDL134C, strain PPH21, hits give low values
[5] = S. cerevisiae deletion strains, locus YDR150W, strain NUM1, hits give low values
[6] = S. cerevisiae deletion strains, locus YEL061C, strain CIN8, hits give low values
[7] = S. cerevisiae deletion strains, locus YGR078C, strain PAC10, hits give low values
[8] = S. cerevisiae deletion strains, locus YHR030C, strain SLT2, hits give low values
[9] = S. cerevisiae deletion strains, locus YHR087W, strain rtc3, hits give low values
[10] = S. cerevisiae deletion strains, locus YJR043C, strain POL32, hits give low values
[11] = S. cerevisiae deletion strains, locus YJR075W, strain HOC1, hits give low values
[12] = S. cerevisiae deletion strains, locus YKL190W, strain CNB1, hits give low values
[13] = S. cerevisiae deletion strains, locus YLR039C, strain RIC1, hits give low values
[14] = S. cerevisiae deletion strains, locus YLR058C, strain SHM2 (second series), hits give low values
[15] = S. cerevisiae deletion strains, locus YLR085C, strain ARP6, hits give low values
[16] = S. cerevisiae deletion strains, locus YLR262C, strain YPT6, hits give low values
[17] = S. cerevisiae deletion strains, locus YML094W, strain GIM5, hits give low values
[18] = S. cerevisiae deletion strains, locus YMR219W, strain ESC1, hits give low values
[19] = S. cerevisiae deletion strains, locus YMR263W, strain SAP30, hits give low values
[20] = S. cerevisiae deletion strains, locus YMR307W, strain GAS1, hits give low values
[21] = S. cerevisiae deletion strains, locus YNL153C, strain GIM3, hits give low values
[22] = S. cerevisiae deletion strains, locus YNL298W, strain CLA4 (second series), hits give low values
[23] = S. cerevisiae deletion strains, locus YNL322C, strain KRE1, hits give low values
[24] = S. cerevisiae deletion strains, locus YNR030W, strain Alg12, hits give low values
[25] = S. cerevisiae deletion strains, locus YPL055C, strain LGE1, hits give low values
[26] = S. cerevisiae deletion strains, locus YPL241C, strain CIN2, hits give low values
[27] = S. cerevisiae deletion strains, locus YPR135W, strain CTF4, hits give low values

Measured: normalized growth

N/C(=N/O)c1csc(-c2ccc(F)cc2F)n1
inactive: [1] 0.96 | [2] 0.978 | [3] 1.02 | [4] 0.995 | [5] 0.968 | [6] 1.01 | [7] 0.989 | S. cerevisiae deletion strains, locus YGR229C, strain SMI1, hits give low values 0.995 | [8] 0.921 | [9] 0.98 | [10] 1 | [11] 1.02 | [12] 0.996 | [13] 0.933 | [14] 1.01 | [15] 1.14 | [16] 0.969 | [17] 0.933 | [18] 0.995 | [19] 0.997 | [20] 1.25 | [21] 0.986 | [22] 1.01 | [23] 1 | [24] 0.983 | [25] 0.943 | [26] 1 | [27] 0.844 | S. cerevisiae strains, strain wild type, hits give low values 0.991

Cc1ccc(/C(N)=N\O)cc1F
inactive: [1] 0.998 | [2] 1 | [3] 1.01 | [4] 0.988 | [5] 0.995 | [6] 1.01 | [7] 1.01 | [8] 1.03 | [9] 1 | S. cerevisiae deletion strains, locus YJL187C, strain SWE1, hits give low values 1.02 | [10] 1.01 | [11] 1.03 | [12] 0.988 | [13] 1.04 | [14] 1.02 | [16] 0.997 | [17] 1 | [18] 1 | [19] 1 | [20] 1.24 | S. cerevisiae deletion strains, locus YNL128W, strain TEP1, hits give low values 0.975 | [21] 1.02 | [22] 1.02 | [23] 1 | [24] 0.989 | S. cerevisiae deletion strains, locus YOL006C, strain TOP1, hits give low values 1.03 | [25] 1.03 | [26] 1.1 | [27] 1.07
active: [15] 1.32 [resistant]
